# Results: PMC4336329 (PLoS ONE, 2015)
# In all, about 310,000 compounds went through this assay and about 14,000 (4.5%) showed an effect of 50% or more. Effects have a minus sign here. The entries come from a sample that favours strong results as a whole. *1 amine or outer side, *2 acyl side, *3 side chain or, on linkers, in order; H or OH if unused. Where a SMILES comes first, the peptide text is derived from it. Bridges are numbered along the chain shown (N, C = ends). [ ]: non-standard residue; d: D form. ξ: configuration not given here. hSer(Ph(2-I,4-NO2,6-CO)) = O=C([C@H](CCOc1c(I)cc([N+](=O)[O-])cc1C(=O)[*:3])N[*:1])[*:2]; ξD = NC(CC(=O)O)C(=O)O
# Target: human ether-à-go-go-related gene (hERG) potassium channel (human, UniProt Q12809)
# Sequence (Q12809 whole entry, looked up): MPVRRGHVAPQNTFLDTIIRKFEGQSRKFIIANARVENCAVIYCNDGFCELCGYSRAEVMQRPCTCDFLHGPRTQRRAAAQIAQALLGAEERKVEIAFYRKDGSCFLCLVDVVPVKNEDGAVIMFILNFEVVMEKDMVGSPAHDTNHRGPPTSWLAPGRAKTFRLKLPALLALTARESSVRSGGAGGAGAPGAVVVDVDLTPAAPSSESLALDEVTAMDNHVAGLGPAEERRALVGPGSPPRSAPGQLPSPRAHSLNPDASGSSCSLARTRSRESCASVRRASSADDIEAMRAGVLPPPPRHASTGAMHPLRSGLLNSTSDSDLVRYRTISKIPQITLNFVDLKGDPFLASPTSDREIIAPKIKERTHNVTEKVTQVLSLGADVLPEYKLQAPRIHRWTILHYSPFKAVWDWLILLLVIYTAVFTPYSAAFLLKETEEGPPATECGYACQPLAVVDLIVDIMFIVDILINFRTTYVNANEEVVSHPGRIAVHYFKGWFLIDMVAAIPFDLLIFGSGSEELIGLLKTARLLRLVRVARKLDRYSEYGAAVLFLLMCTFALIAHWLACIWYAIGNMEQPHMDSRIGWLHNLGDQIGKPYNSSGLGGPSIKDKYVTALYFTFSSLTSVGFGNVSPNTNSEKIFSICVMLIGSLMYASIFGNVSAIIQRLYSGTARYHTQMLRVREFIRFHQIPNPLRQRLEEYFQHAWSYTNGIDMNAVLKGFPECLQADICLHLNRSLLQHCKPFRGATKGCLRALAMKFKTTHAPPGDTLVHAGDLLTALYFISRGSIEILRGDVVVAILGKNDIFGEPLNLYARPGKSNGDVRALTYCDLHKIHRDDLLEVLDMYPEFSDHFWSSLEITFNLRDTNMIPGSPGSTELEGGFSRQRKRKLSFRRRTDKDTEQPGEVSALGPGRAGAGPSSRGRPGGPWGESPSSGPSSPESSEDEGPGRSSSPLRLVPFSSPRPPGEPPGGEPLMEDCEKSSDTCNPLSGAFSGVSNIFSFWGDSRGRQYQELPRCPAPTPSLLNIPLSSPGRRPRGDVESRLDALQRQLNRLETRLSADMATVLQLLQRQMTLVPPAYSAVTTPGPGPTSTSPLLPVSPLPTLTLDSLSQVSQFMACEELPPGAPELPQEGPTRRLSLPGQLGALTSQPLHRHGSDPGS
# Experiment: primary screen, population patch clamp on CHO cells stably expressing hERG; higher = less effect of the substance
# 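Note: peak tail current of the secondary pulse compared with the same well before compound.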
row,SMILES,"hERG current change (%, negative = inhibition) at 10uM [%]"
1,O=c1c(Cc2c(F)cccc2Cl)c(O)ccn1C1CC1,-11.7
2,COc1cccc(NC(=O)CSc2nnnn2C(C)C)c1,2.64
3,CCN1CCN(CCCNC(=O)C2CCN(c3nnc(-n4cccc4)s3)CC2)CC1,-3.56
4,O=C(O/N=C\c1ccc(N2CCCCC2)c([N+](=O)[O-])c1)c1ccc(Cl)cc1Cl,-1.17
5,Cn1ccnc1C(O)c1cc(C(C)(C)C)c(O)c(C(C)(C)C)c1 (stereo not shown),-37.3
6,CC(C)Cc1nnc(NC(=O)c2cc([N+](=O)[O-])ccc2N2CCOCC2)s1,-51.4
7,O=C(COc1ccccc1)Nc1c(C(=O)N2CCC(N3CCCCC3)CC2)oc2ccccc12,-69
8,CN(C)CCOC(=O)c1sc2ccccc2c1Cl.Cl,-29.4
9,CCOC(=O)N1CCC(NC(=O)c2cccc3c2C(=O)N(c2ccc(OC)cc2)C3)CC1,-58.3
10,O=C(NC12CC3CC(CC(C3)C1)C2)c1cccc(OC(F)F)c1,-55.2
11,COc1cc(C(=O)N/N=C/c2ccc(OC)c(CN3CCN(c4ccc(F)cc4)CC3)c2)ccc1O,-75.3
12,O=C(CSc1ccccc1)Nc1ccc(N2CCOCC2)c(F)c1,11.8
13,CC(=O)N1c2c(cc(Br)cc2S(=O)(=O)N2CCOCC2)CC1C (stereo not shown),-0.158
14,Cn1c(=NC(=O)C2CC2)sc2cc(F)cc(F)c21,-12.3
15,O=C(CN1CCN(Cc2ccccc2)C1=O)NCc1cccs1,1.2
16,COc1cccc(NC(=O)CC(c2ccc(OC(C)C)cc2)c2ccccc2OC)c1 (stereo not shown),1.26
17,COc1ccc(N(CC(O)Cn2c(C)nc3ccccc32)S(=O)(=O)c2ccccc2)cc1 (stereo not shown),4.8
18,Cc1cc(NC(=O)COc2ccccc2)n(-c2ccccc2)n1,-22.7
19,CCCC(=O)c1ccc(N2CCN(C(=O)c3cccs3)CC2)c(F)c1,-75.1
20,COc1ccccc1CC1C(=O)C2CCN1CC2 (stereo not shown),14.5
21,Cc1ccccc1-n1c(-c2ccco2)nc2ccccc2c1=O,1.78
22,O=C(CSc1nnc(-c2ccc(O)cc2)n1Cc1ccccc1)NNC(=O)c1ccc(Br)cc1,-4.24

row,SMILES,"hERG current change (%, negative = inhibition) at 10uM [%]"
1,COc1ccc(CCNC(=O)Cn2cccc2C(=O)c2ccccc2C)cc1OC,-16.3
2,OC1C2(Cc3ccccc3)CN3CCN(C2)CC1(Cc1ccccc1)C3 (stereo not shown),-1.47
3,C=CCn1c(SCC(=O)NC2CCS(=O)(=O)C2)nc2sc(CC)cc2c1=O (stereo not shown),-47.8
4,Cc1ccc2nc(N(CCN(C)C)C(=O)c3cc(Cl)sc3Cl)sc2c1.Cl,7.55
5,Cl.OCCN1CCN(CC/C=C2/c3ccccc3Sc3ccc(Cl)cc32)CC1,-68.8
6,O=C(c1ccc(F)cc1)N1C2CCC1CC(O)(c1ccc(F)cc1)C2 (stereo not shown),-20.6
7,O=C1c2ccccc2C(=O)N1CCc1nc(-c2cccnc2)no1,-12.2
8,CCOc1ccc(CCNC(=O)CCC(=O)N2CCOc3ccccc32)cc1OCC,-7.82
9,CN1CCN(C(=O)CCc2ncc(C(F)(F)F)cc2Cl)CC1,11.7
10,CCOC(=O)c1c(NC(=O)CCS(=O)(=O)c2ccccc2)sc2c1CC(C)(C)NC2(C)C,-44.9
11,Cc1nc2cc(C(F)(F)F)ccc2n1C1CCN(CC(=O)N2CCOCC2)CC1,-44.4
12,CCNS(=O)(=O)c1ccc(Br)c(OC)c1,10.4
13,CCCn1nc(C(=O)NC2CC2)c2ccccc2c1=O,-19.8
14,COC(=O)c1ccc(C[n+]2ccccc2)cc1.[Br-],17.3
15,Cc1ccccc1C(=O)Nc1ccnn1C1CCN(Cc2cnn(C(C)C)c2)CC1,-72.3
16,"C[C@@H]1NC(=O)[C@H](CC(N)=O)NC(=O)c2cc([N+](=O)[O-])cc(I)c2OCC[C@@H](C(=O)NC(CC(=O)O)C(N)=O)NC1=O (stereo partly shown) (NA[hSer(Ph(2-I,4-NO2,6-CO))][ξD]-NH2; lactam N-3)",6.03
17,CCOC(=O)COc1cc(O)c2c(=O)cc(-c3ccccc3)oc2c1,12
18,CSC1=N/C(=C\c2ccccc2C)C(=O)S1,23.9
19,Cl.O=C(c1ccco1)N1CCN(C(c2ccccc2Cl)c2nnnn2Cc2ccco2)CC1 (stereo not shown),-65.1
20,CCCCN(CC)CCNC(=O)c1cc2cc3ccc(Cl)cc3nc2o1,-72.5
21,N#CCC(=O)N/N=C/c1ccc(N2N=C(c3ccccc3)CC2c2ccccc2)cc1 (stereo not shown),25
22,COc1ccc(OC)c(NC(=O)CN2CCN(C(=O)c3ccco3)CC2)c1,-23.7

row,SMILES,"hERG current change (%, negative = inhibition) at 10uM [%]"
1,Cc1sc2nc(SCC(=O)NCc3ccco3)n(Cc3ccccc3)c(=O)c2c1C,-3.84
2,CN(C)CCNC(=O)c1ccc(CS(=O)(=O)c2ccc(Br)cc2)o1,-3.14
3,O=C(N/N=C/c1ccc[nH]1)c1ccc(COc2cccc3cccnc23)cc1,-58.3
4,O=C(Nc1ccc(Cl)cc1)c1ccc(Br)cc1F,14.4
5,COc1ccc2sc(N(CCCN(C)C)C(=O)c3ccc(S(=O)(=O)N(C)Cc4ccccc4)cc3)nc2c1.Cl,-16.4
6,Cc1ccc(NS(=O)(=O)c2ccc3c(c2)c(=O)n(C)c(=O)n3C)cc1F,-15.5
7,CC12CCC(=O)N1C(C(=O)OCC(=O)Nc1cccc(Br)c1)CS2 (stereo not shown),6.89
8,CSc1nc2sc3c(c2c(=O)n1C)CCCC3,-13.5
9,CN(Cc1cnccn1)Cc1c(C(=O)N2CCc3ccccc3C2)nc2ccc(Cl)cn12,-23.4
10,CC(C)(C)c1ccc(OCC(=O)Nc2cccc(S(=O)(=O)NC3=NCCCCC3)c2)cc1,-18.9
11,CCn1c(/C=C/N(C(C)=O)c2ccccc2)[n+](CC)c2ccc(Cl)cc21.[I-],2.3
12,CCOC(=O)c1nn(-c2ccc(C)cc2)c(=O)cc1OCC(=O)Nc1cccc(OC)c1,1.6
13,Cc1ccc(S(=O)(=O)N(C)CCCC(=O)Nc2cccc3ccccc23)cc1,-28.1
14,O=C(Cn1cc(Cl)ccc1=O)c1ccc(Cl)cc1,11.7
15,COc1ccc(CCNC(=O)C2CCCN2C(=O)Nc2ccc(F)cc2)cc1OC (stereo not shown),16.5
16,CN(CC(=O)Nc1ccc(Cl)c(C(F)(F)F)c1)C(=O)Cc1n[nH]c(=O)c2ccccc12,-16.2
17,Cc1cccc(/C=N/NC(=O)CN2CCCCCCC2)c1,-45.9
18,Cc1cc(C)cc(OCC(=O)Nc2cc(C)on2)c1,15.9
19,CN(Cc1ccc(OC(F)F)cc1)C(=O)c1ccc2nccnc2c1,-67.8
20,CCOCCCn1c(SCC(=O)NCc2ccco2)nc2c(sc3ccccc32)c1=O,-27.6
21,COc1cc(O)c(C(CCN2CCOCC2)c2ccc(N(C)C)cc2)c(OC)c1 (stereo not shown),7.96
22,CC(C)(C)OC(=O)N1CCC(CC2CC(c3cccc(Br)c3)=NO2)(C(=O)NCC2CCCCC2)CC1 (stereo not shown),13.7

row,SMILES,"hERG current change (%, negative = inhibition) at 10uM [%]"
1,Cc1[nH]n(-c2ccccc2)c(=O)c1CCO,13.7
2,CC(C)c1ccc(OCc2nc(-c3ccccn3)no2)c(Br)c1,-10.6
3,Clc1ccc(Cn2ncc3c(NCc4cccnc4)ncnc32)cc1,-51.2
4,CCCCNC(=O)CSc1nc2ccccc2n1S(=O)(=O)c1ccc(Br)cc1,-0.913
5,C=CC[C@]12C[C@@H](OC)C(=O)C=C1O[C@@H](c1ccc(OC)c(OC)c1)[C@H]2C,14.5
6,O=C(c1ccco1)N1CCN(Cc2cc(=O)c(OCc3ccccc3Cl)co2)CC1,-56.2
7,O=S(=O)(Nc1nc2ccccc2nc1Nc1ccc2c(c1)OCO2)c1ccc(F)cc1,24.5
8,COc1ccc(C(=O)Nc2ncccc2C)cc1S(=O)(=O)N1CCCc2ccccc21,9.01
9,CCOc1ccc(NC(=O)CSc2nnc(CCNC(=O)c3ccc(OC)cc3)n2CC)cc1,-26.7
10,CS(=O)(=O)O.NC(=Nc1ccccc1)NC(=O)c1nc(Cl)c(N)nc1N,-50
11,Cc1ccccc1CN1CCC(n2nccc2NC(=O)c2cccnc2)CC1,-14.6
12,CC(C)CN(C(=O)CCC(=O)OCC(=O)N(C)c1ccccc1)c1c(N)n(CC(C)C)c(=O)[nH]c1=O,10.7
13,CS(=O)(=O)N(CC(=O)Nc1ccccc1-c1ccccc1)c1ccccc1,-0.135
14,Cc1ccc(S(=O)(=O)CC(=O)N2CCCC2)cc1,-0.506
15,COc1ccc(NC(=O)CN(C)C(=O)/C=C/c2cn(-c3ccccc3)nc2-c2ccc(C)cc2)cc1,13.8
16,O=C(COc1ccc(F)cc1)Nc1cc(S(=O)(=O)N2CCCCC2)ccc1N1CCCCC1,9.98
17,O=C1Cc2cc(NS(=O)(=O)c3cc(F)ccc3F)cc3c2N1CCC3,-2.87
18,CS(=O)(=O)c1ccc(-c2nnc(NC(=O)c3cccc(N4C(=O)CCC4=O)c3)o2)cc1,6.65
19,CCN1CCCC1CN(Cc1cc2ccc(C)c(C)c2[nH]c1=O)C(=O)Nc1ccccc1OC (stereo not shown),-63.3
20,COc1ccccc1N1CCN(C(=O)CCCC2=NS(=O)(=O)c3ccccc3N2)CC1,2.62
21,CCCc1cc(C(=O)NC(C)C2CCCO2)cs1 (stereo not shown),7.72
22,CCCC(=O)c1cc(F)c(N2CCN(S(=O)(=O)c3ccccc3)CC2)cc1C,13.2
